Assay outcomes from PubChem.
Shown are actives, neighbours in structure and some others; about 4.1% of the full set was active somewhere.
hcDAF12 agonist = activators of H. contortus DAF-12 nuclear receptor | activation, % at 6.8 µM | HEK293 hcDAF-12 lit1-tk-luc reporter, luminescence; 0% DMSO, 100% Δ7-dafachronic acid | actives 1.4% (n = 370,000);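 active = activation above the mean of all tested compounds plus 3 SD, cut at about 5.5% in these data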
DAX1 inh-1 = inhibitors of human orphan nuclear receptor DAX1 (NR0B1). P51843. HEK293 Gal4-DAX1 luciferase reporter, luminescence. inhibition, % at 6.75 µM. actives 0.99% (n = 340,000);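 active = inhibition above the mean over all tested compounds plus 3 SD, cut at about 4.2% in these data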;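 note: inhibition shows as a rise in luminescence from relieved DAX1 repression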
Target sequence (P51843 207-470 limits assumed): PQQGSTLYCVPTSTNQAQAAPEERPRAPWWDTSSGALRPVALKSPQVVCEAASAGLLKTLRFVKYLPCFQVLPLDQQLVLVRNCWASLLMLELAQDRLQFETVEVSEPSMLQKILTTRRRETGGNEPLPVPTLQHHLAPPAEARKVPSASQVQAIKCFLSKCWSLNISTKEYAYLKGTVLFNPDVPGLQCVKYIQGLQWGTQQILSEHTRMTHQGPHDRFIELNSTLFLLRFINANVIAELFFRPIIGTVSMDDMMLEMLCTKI
hgDAF-12 ag = activates the H. glycines DAF-12 receptor ligand-binding domain | actives 1.8% (n = 370,000) | activation, % at 6.8 µM | HEK293 GAL4-hgDAF12 UAS-luciferase reporter, agonist luminescence; normalized to butyrate control;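 active = activation above a cutoff set at the mean of all screened compounds plus 3 SD, cut at about 10% in these data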
DAX1 inh-2 = inhibitors of DAX1 repression of SF-1 activated StAR promoter | HEK293T StAR-luciferase reporter, SF-1/DAX-1 repression relief | inhibition, % at 6.8 µM | actives 1.1% (n = 370,000);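 active = inhibition above the mean over all tested compounds plus 3 SD, cut at about 3.6% in these data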;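 note: higher inhibition means more luminescence from relief of DAX-1 repression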
ssDAF-12 act = S. stercoralis DAF-12 activation, primary screen | HEK293 ssDAF-12/GRIP1 lit1-tk-luc reporter, luminescence; % of 3 µM dafachronic acid response | activation, % at 6.8 µM | actives 1% (n = 370,000);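 active = activation above the mean over all tested compounds plus 3 SD, cut at about 0.9% in these data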
Hits are given with their value; - = inactive; . = not tested or not shown.

SMILES	hcDAF12 agonist	DAX1 inh-1	hgDAF-12 ag	DAX1 inh-2	ssDAF-12 act
CCN(CC)c1ccc(/C=C2\C(=O)NC(=S)N(C)C2=O)o1	-	7.5	-	-	-
COc1ccc(CNCC(=O)N2CCC3(CC2)OCCO3)cc1	-	-	-	-	-
CC(C)CCC1(CCO)C(=O)NC(=S)NC1=O	-	-	-	-	-
NC(Cc1ccccc1)c1csc(Nc2ccccn2)n1 (stereo not drawn)	-	.	10.7	-	-
Clc1ccc2[nH]c3c(c2c1)CCNC3	-	-	-	-	0.9
COC(=O)[C@H]1C[C@@]2(C)c3ccccc3N[C@H]2N1	-	.	-	-	-
O=C(O)[C@H]1NC[C@H]2C[C@H]21	-	4.8	-	-	-
N#CC1=C(N)Oc2c(c(=O)sc3ccccc23)C1c1cccnc1 (stereo not drawn)	-	-	-	4.1	-
COc1cccc(-n2c(=S)[nH]c3ccccc3c2=O)c1	-	-	-	-	-
CC(Cc1ccccc1)NC(=O)c1ccc(N)cc1 (stereo not drawn)	-	4.8	-	-	-
O=c1[nH]c2cc(Cl)ccc2n1C1CCN(Cc2ccc(-c3nc4ccc(F)cc4nc3-c3ccccc3)cc2)CC1	-	.	-	-	-
O=C(Nc1nccs1)C(Cl)(Cl)Cl	-	-	-	-	-
COc1ccc(NC(=S)NC(NC(=O)CF)C(Cl)(Cl)Cl)cc1[N+](=O)[O-] (stereo not drawn)	-	4.6	-	-	-
C=CC12CN(C)C3C4COC(CC41)C1(C(=O)Nc4ccccc41)C32 (stereo not drawn)	-	.	-	-	-
COP(=O)(C#Cc1ccccc1)C(O)c1ccc(Br)cc1 (stereo not drawn)	-	-	-	-	-
COc1ccc2c(c1)/C(=C/c1cnc[nH]1)C(=O)N2	-	-	-	-	1.1
CN1CCc2nc3ccc(F)cc3c(C(N)=O)c2C1	-	-	-	-	-
O=c1[nH]c(=S)n(C2CC2)c(O)c1C=NCC1CCCO1 (stereo not drawn)	-	-	-	-	-
N#Cc1ccc(NC(=S)N2Cc3ccc(Br)cc3-n3nncc3C2)cc1	-	.	-	-	-
CCOP(=O)(C#Cc1ccccc1)C(O)c1ccc(Br)cc1 (stereo not drawn)	-	4.6	-	-	-
CCOC(=O)[C@]12Cc3cc(OC)ccc3[C@H]1N(C1CCCCC1)C(=O)c1cc(OC)ccc12	-	.	-	-	-
COc1ccc(-c2nc3ccccc3c(=O)o2)cc1	5.9	-	-	-	-
OC12CCCCC1C(c1ccccc1)NCC2 (stereo not drawn)	-	4.3	-	-	-
COC(=O)C(O)(c1ccc(NC(=O)NC2CCCCC2)cc1)C(F)(F)F (stereo not drawn)	-	-	11.3	-	-
Cc1cc(/C=C2/C(=O)NC(=O)N(c3ccc(Br)cc3)C2=O)c(C)n1C	5.9	-	-	-	-
SMILES	hcDAF12 agonist	DAX1 inh-1	hgDAF-12 ag	DAX1 inh-2	ssDAF-12 act
CCOC(=O)[C@]12Cc3ccccc3[C@H]1N(C)C(=O)c1cc(OC)ccc12	-	.	-	3.7	-
CN(C(=O)Oc1ccc(C(C)(C)C)cc1)c1ccccc1	-	-	11.3	-	-
Cc1ccc(S(=O)(=O)CC(=O)c2cc(C)c(OC(=O)N(C)C)c(C)c2)cc1	-	-	-	-	-
C=CCn1c(O)c(C(CC)=NCc2ccco2)c(=O)[nH]c1=O	-	4.9	-	-	-
COc1ccccc1N1C(=O)CC(=O)NC1=O	-	-	-	-	-
C=CCn1c(O)c(C(C)=NCc2ccco2)c(=O)[nH]c1=O	-	-	-	-	-
CCC(c1nnnn1C1CCCCC1)N1CCC2(CC1)C(=O)NCN2c1ccccc1 (stereo not drawn)	-	.	-	-	-
Cc1cc(/C=C2\C(=O)NC(=O)N(c3cccc(Br)c3)C2=O)c(C)n1C	-	-	-	-	-
CCc1cc(OC)c(CCN)cc1OC	-	.	-	-	-
CCC(=Nc1cccc(C(F)(F)F)c1)c1c(O)n(C)c(=O)n(C)c1=O	-	4.5	-	-	-
O=C1Nc2ccccc2/C1=C/c1cnc[nH]1	-	-	-	-	-
CCOP(=S)(OCC)SCC(=O)NC(C)(CC)C(=O)O (stereo not drawn)	-	-	-	-	-
